Screening results deposited in PubChem BioAssay by Broad Institute.
AI-2 QS mod: Vibrio harveyi AI-2 quorum sensing modulators, primary screen, JMH597 strain, luminescence/OD600 ratio; activity change, % at 7.5 µM; 0.4% of 300,000 active; Vibrio harveyi JMH597 AI-2 luminescence/OD600 ratio, 9 h; active compounds read low; strain lacks LuxN and CqsS sensors; 0 = neutral-control median; in the data active = activity change below about -75%, passing the limit was not always enough;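 note: luminescence divided by OD600 gain over 9 h not by final OD600 alone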
ALR H2O2 inh: inhibitors of human ALR sulfhydryl oxidase, primary screen, biochemical, H2O2 detection, HRP-luminol luminescence, single point; FAD-linked sulfhydryl oxidase ALR (Homo sapiens), P55789; purified ALR, DTT oxidation; inhibition, % (concentration not given with the values); 3.8% of 290,000 active; AID 485317, 2010;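 active = mean replicate inhibition above about 79%, with every replicate also reaching it, limit read from the data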
Target sequence (P55789 whole entry, looked up): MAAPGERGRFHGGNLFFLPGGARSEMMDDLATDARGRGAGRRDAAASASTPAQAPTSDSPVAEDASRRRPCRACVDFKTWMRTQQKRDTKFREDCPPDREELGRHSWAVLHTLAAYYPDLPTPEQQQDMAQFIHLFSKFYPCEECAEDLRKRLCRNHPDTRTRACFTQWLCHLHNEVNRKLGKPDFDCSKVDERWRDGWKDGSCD
HIF activator: HIF pathway transcriptional activators, primary screen, cell-based, U2OS HRE-luciferase, luminescence; U2OS HRE-luciferase reporter; normalized: DMSO 0%, desferrioxamine 100%; activation, % at 7.5 µM (by protocol); 0.32% of 300,000 active;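 active = mean activation of at least 10% of the iron chelator positive control signal, with at least half of replicates also reaching 10%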
SUMO Mot1 rescue: yeast Mot1-301 growth rescue at high temperature, primary screen, SUMOylation pathway inhibitor project, S. cerevisiae, ATP luminescence, 38.5C; 1% of 320,000 active; AID 2716, 2010; S. cerevisiae Mot1-301 growth rescue; percent above DMSO median, 100 means doubled; growth rescue, % at 18.8 µM;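 active = every valid replicate shows activation above 250% relative to neutral control wells; inactive = the rest, any valid replicate at or below 250%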;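 note: OY570 slx delta 5 strain wells were the positive control but not used for scaling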
Starred values were filed as active, the others as inactive; · = no result shown; + = active, no number. Rows were chosen to be rich in hits. Some 4.8% of all compounds tested hit in one or more screens of this group.

SMILES	AI-2 QS mod	ALR H2O2 inh	HIF activator	SUMO Mot1 rescue
COc1cc(NC(=O)c2cc(OC)c(OC)c(OC)c2)cc(-n2cnnn2)c1	·	4	-1	-9
Cc1csc(Nc2ccccc2)n1	20	98*	0	-11
NCCNc1ccc(C(=O)N2c3ccccc3Sc3ccccc32)cc1[N+](=O)[O-]	14	18	2	-13
CCOC(=O)C(C)On1c(-n2nc(C)cc2C)nc2ccccc2c1=O (stereo unspecified)	45	·	-8	-15
O=C(CSc1ccccc1)Nc1ccc2c(c1)OCCO2	28	-6	1	-6
Fc1cccc(Cl)c1-c1nnc2ccc3ccccc3n12	17	98*	1	-4
CC(=O)C1=C(C)NC(SCc2cccc3ccccc23)=C(C#N)C1c1ccco1 (stereo unspecified)	-3	99*	0	2
COc1ccc(C(=O)N2CCCCCC2)cc1OC1CCN(C(C)=O)CC1	11	-6	0	-4
COc1ccccc1N=Nc1nc(-c2ccccc2)c(-c2ccccc2)[nH]1	19	-7	1	22
O=C(NCc1cccc(Cl)c1)c1ccc(-c2csnn2)cc1	-1	2	0	11
COc1ccc(-c2nc(CS(=O)CC(=O)NCc3ccc4c(c3)OCO4)c(C)o2)cc1 (stereo unspecified)	41	99*	0	-11
CCOc1ccc(/C=C/C(=O)c2cc(Br)ccc(=O)c2O)cc1	·	96*	·	-19
COc1cccc(OCC(=O)Nc2c3c(nn2-c2ccc(F)cc2)CS(=O)(=O)C3)c1	7	-24	0	-5
COc1ccc(OC)c(CNc2ccc3c(c2)nc(C)n3C)c1	7	85*	0	-8
Nc1cc(=O)nc(SCC(=O)Nc2ccccc2Cl)n1-c1ccccc1	2	99*	-2	325
O=C1c2cc(Br)ccc2N(Cc2ccc(Br)cc2)S(=O)(=O)C1c1cc(Cl)c(Cl)cc1[N+](=O)[O-] (stereo unspecified)	·	2	·	107
Cc1ccc(S(=O)(=O)NNC(=O)CCC(=O)Nc2ccc(C)c(C)c2)cc1	21	19	0	350*
Nc1n[nH]c(N)c1N=Nc1ccccc1	3	95*	-1	17
Oc1ccc(N2CCN(CC(O)c3ccccc3)CC2)cc1 (stereo unspecified)	22	99*	0	5
Cc1ccc(C)c(C(=O)NC(C)c2ccc(-n3ccnc3)cc2)c1 (stereo unspecified)	8	-7	1	17
CCSc1ncc(/C=N/Nc2ccccc2)n1C	16	99*	1	82
COc1ccc(NC(=O)COC(=O)CCOc2ccccc2C)cc1Cl	23	98*	0	144
O=c1c(-c2cc3ccccc3o2)[n+]([O-])c2ccccc2n1OCc1ccccn1	11	6	2	·
CC1CCC(NC(=O)CSc2nnc(-c3cccnc3)o2)CC1 (stereo unspecified)	·	-1	·	11
C/C(=N\NS(=O)(=O)c1ccc(Cl)cc1)c1ccc(O)cc1	23	96*	0	-3
SMILES	AI-2 QS mod	ALR H2O2 inh	HIF activator	SUMO Mot1 rescue
COc1ccccc1C(=O)NCCC(=O)N(C)CC(=O)Nc1ccc(N2CCOCC2)cc1	8	99*	0	16
O=C(O)c1ccc(CS(=O)(=O)c2ccc(Br)cc2)cc1	28	5	-7	-5
CCn1c(CN2CCN(c3ccc(Cl)cc3)CC2)nc2ccccc21	19	96*	0	-29
O=C(CN1C(=O)C2CC=CCC2C1=O)Nc1nc2ccc(F)cc2s1 (stereo unspecified)	-2	98*	0	2
C=C(CCC(=O)c1ccccc1)C(=O)c1ccccc1	4	97*	1	23
Cc1ccc(-c2csc(NC(=O)CN3C(=O)CCC3=O)n2)cc1	26	-5	-1	4
CCOc1cc(/C=N/Nc2nc(C)cc(=O)[nH]2)ccc1O	17	96*	-2	189
COc1ccc2cc3c(N)nn(C(=O)Cc4c[nH]c5ccccc45)c3nc2c1	37	7	14*	-3
O=C(CCc1ccccc1)c1c(O)cc(O)cc1O	-81*	17	0	-3
Cn1nccc1C(=O)N1CCCC(N2CCN(Cc3ccc4c(c3)OCO4)CC2)C1 (stereo unspecified)	-3	-18	0	-15
COc1ccc(-c2[nH]c(-c3ccc(C(=O)O)cc3)nc2-c2ccccc2)cc1	10	99*	0	-7
Cc1cc2ccccn2c1C(=O)c1ccc([N+](=O)[O-])cc1[N+](=O)[O-]	24	-22	-3	317*
CCCc1nnc(SCC(=O)Nc2ccc(OC)cc2)o1	17	-13	0	57
Cc1nc(N)nc(N/N=C/c2c(F)cccc2Cl)n1	24	·	0	-7
COc1ccccc1N1CCN(/N=C\c2ccccc2)CC1	15	22	6	3
CC(C)(C)c1ccc(C(=O)Nc2ccc(C(=O)NCc3cccnc3)cc2)cc1	12	4	1	262
CC(C)Oc1ccc(CNC(=O)CCCN2C(=O)C(c3ccccc3)Oc3cccnc32)cc1 (stereo unspecified)	9	-1	0	3
O=C(COC(=O)Cc1ccsc1)Nc1cccc(F)c1	·	-1	·	-11
Cc1cc(Cl)ccc1NC(=O)CCC(=O)N/N=C/c1cccnc1	20	1	0	-10
Cc1ccc2nc(SCC(=O)Nc3ccc4c(c3)OCCO4)nc(=O)n2c1	-4	98*	1	-13
c1csc(CNc2nc(-c3cccs3)nc3ccccc23)c1	35	96*	-1	21
Cc1cccc(NC(=O)COc2cccc3c2CCN(C)C3=O)c1C	11	-8	9.8*	12
COc1ccccc1-c1cc(C(F)(F)F)nc(N2CCCC2)n1	38	5	0	-20
Cc1cccc(N2CCN(C(=S)NC3CCCCC3)CC2)c1C	8	-2	0	+
Cc1cccc(N2CCN(C(=O)c3cn(C)c(=O)c4c3c3ccccc3n4C)CC2)c1C	-2	88*	1	34
O=C(CSc1nc(O)cc(=O)n1-c1ccccc1)Nc1ccc(Br)cn1	11	44	0	37
O=C(NCc1ccccc1Cl)c1nnc(CS(=O)(=O)c2ccccc2)o1	25	0	0	7
CCc1c(O)nc(SCC(=O)N2CCc3cc(OC)c(OC)cc3[C@@H]2C)[nH]c1=O	26	99*	0	342
